Results filed as inconclusive are left out. Active and inactive are the calls of the source. How the source made its calls: active means hit-call score of the fitted dose curve at least 0.9, where 1 is the maximum; inconclusive means response in the unintended direction; inactive means score below 0.9.
Experiment: ACEA_AR_agonist_AUC_viability: ACEA Biosciences xCELLigence Real-Time Cell Analysis on Androgen Receptor Agonism for Viability (AID 2283775);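 on AC50: viability read 80 hours after compound addition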
In short: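 22Rv1 cells; impedance growth kinetics; 8-pt 1:4 dilutions from 100 uM top final, ≤0.5% DMSO; n = 2; 80 h read; AUC viability, loss-of-signal vs DMSO.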

SMILES | outcome | AC50
COc1ccc(C)cc1N | inactive | 
CCCCCC(=O)O | inactive | 
COc1cc(-c2nc(NC(=O)c3cc4cc(C)cc(C)c4n3CC(=O)O)sc2CCC2CCCCC2)c(OC)cc1Cl |  | 9.71 µM (active)
CC1(C)CC(N=C=O)CC(C)(CN=C=O)C1 (stereo not drawn) |  | 25.5 µM (active)
C[Si]1(C)O[Si](C)(C)O[Si](C)(C)O[Si](C)(C)O1 | inactive | 
CCOc1ccc2c(c1)C(C)=CC(C)(C)N2 |  | 79.8 µM (active)
CC1=C(/C=C/C(C)=C/C=C/C(C)=C/CO)C(C)(C)CCC1 |  | 72.2 µM (active)
Nc1nc(N)c2nc(CNc3ccc(C(=O)N[C@@H](CCC(=O)O)C(=O)O)cc3)cnc2n1 | inactive | 
Cc1ccc(C)c(O)c1C | inactive | 
CCCCCCC(=O)OCC |  | 87.7 µM (active)
Nc1ccccc1N | inactive | 
Cc1nc(-c2ccc3c(c2)CCN(CCC2CCC(NC(=O)/C=C/c4ccc(F)cc4)CC2)CC3)no1 (stereo not drawn) | inactive | 
CCNc1cccc(C)c1 | inactive | 
Cc1oc(-c2ccccc2)nc1CCOc1cccc2c1ccn2CCC(=O)O |  | 68.8 µM (active)
CNC(=O)[C@H]1O[C@@H](n2cnc3c(NCc4cc(Cl)ccc4OCc4cc(C)no4)ncnc32)[C@H](O)[C@@H]1N | inactive | 
CC(=O)OC/C=C(\C)CCC=C(C)C | inactive | 
Cc1ccc(C(C)C)c(O)c1 | inactive | 

SMILES | outcome | AC50
Nc1ccc2c(c1)C(=O)c1ccccc1C2=O | inactive | 
FC(F)(F)C(F)(F)C(F)(F)C(F)(F)C(F)(F)C(F)(F)CCI | inactive | 
O=C(N[C@@H](Cc1ccccc1)[C@@H](O)C(=O)N1C[C@@H](O)[C@@H](O)C1)c1cc2cc(Cl)ccc2[nH]1 |  | 69.6 µM (active)
CCOC(=O)C(C)(C)Oc1ccc(Cl)cc1 | inactive | 
C1CCC(SSC2CCCCC2)CC1 |  | 77.7 µM (active)
CNCc1cc(F)ccc1Oc1ccc(Cl)c(Cl)c1 |  | 75.9 µM (active)
COc1cc(/C=C/C(=O)CC(=O)/C=C/c2ccc(O)c(OC)c2)ccc1O |  | 27 µM (active)
O=C(O)Cc1ccccc1Nc1c(Cl)cccc1Cl |  | 42.1 µM (active)
COc1cccc2c1C(=O)c1c(O)c3c(c(O)c1C2=O)C[C@@](O)(C(=O)CO)C[C@@H]3O[C@H]1C[C@H](N)[C@H](O)[C@H](C)O1 |  | 0.0985 µM (active)
Oc1ccc2c(c1)OC[C@@H](N1CCC(O)(c3ccc(F)cc3)CC1)[C@H]2O | inactive | 
Clc1cc(Cl)c(Cl)cc1Cl | inactive | 
Cc1cc(=O)[nH]c(=S)[nH]1 | inactive | 
CCCCCCCCCCCCCCCCCC(=O)O | inactive | 
COc1ccc(S(=O)(=O)N2C(=O)[C@@](c3ccccc3OC)(N3C[C@H](O)C[C@H]3C(=O)N(C)C)c3cc(Cl)ccc32)c(OC)c1 |  | 20.3 µM (active)
CN[C@H]1CC[C@@H](c2ccc(Cl)c(Cl)c2)c2ccc(S(N)(=O)=O)cc21 |  | 15.2 µM (active)
COc1ccc2c(c1)c(CC(=O)O)c(C)n2C(=O)c1ccc(Cl)cc1 |  | 37 µM (active)

Source: PubChem BioAssay (EPA / NIEHS)
